From PubChem BioAssay
This is one part of a sample in which hits are shown more often than they occur.
Dicer inh: inhibitors of Dicer pre-microRNA processing, primary screen, biochemical, cat-ELCCA, chemiluminescence; Endoribonuclease Dicer (Homo sapiens), Q9UPY3; cat-ELCCA pre-miR-21 Dicer processing; hits give high values; z-score at 25 µM; 47,000 compounds, 6% hits; in the data active means z-score above about 3, passing the limit was not always enough;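 further: plate controls were vehicle for no effect and no enzyme for full effect; higher signal means more uncleaved substrate so more Dicer inhibition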
Target sequence (Q9UPY3 whole entry, looked up): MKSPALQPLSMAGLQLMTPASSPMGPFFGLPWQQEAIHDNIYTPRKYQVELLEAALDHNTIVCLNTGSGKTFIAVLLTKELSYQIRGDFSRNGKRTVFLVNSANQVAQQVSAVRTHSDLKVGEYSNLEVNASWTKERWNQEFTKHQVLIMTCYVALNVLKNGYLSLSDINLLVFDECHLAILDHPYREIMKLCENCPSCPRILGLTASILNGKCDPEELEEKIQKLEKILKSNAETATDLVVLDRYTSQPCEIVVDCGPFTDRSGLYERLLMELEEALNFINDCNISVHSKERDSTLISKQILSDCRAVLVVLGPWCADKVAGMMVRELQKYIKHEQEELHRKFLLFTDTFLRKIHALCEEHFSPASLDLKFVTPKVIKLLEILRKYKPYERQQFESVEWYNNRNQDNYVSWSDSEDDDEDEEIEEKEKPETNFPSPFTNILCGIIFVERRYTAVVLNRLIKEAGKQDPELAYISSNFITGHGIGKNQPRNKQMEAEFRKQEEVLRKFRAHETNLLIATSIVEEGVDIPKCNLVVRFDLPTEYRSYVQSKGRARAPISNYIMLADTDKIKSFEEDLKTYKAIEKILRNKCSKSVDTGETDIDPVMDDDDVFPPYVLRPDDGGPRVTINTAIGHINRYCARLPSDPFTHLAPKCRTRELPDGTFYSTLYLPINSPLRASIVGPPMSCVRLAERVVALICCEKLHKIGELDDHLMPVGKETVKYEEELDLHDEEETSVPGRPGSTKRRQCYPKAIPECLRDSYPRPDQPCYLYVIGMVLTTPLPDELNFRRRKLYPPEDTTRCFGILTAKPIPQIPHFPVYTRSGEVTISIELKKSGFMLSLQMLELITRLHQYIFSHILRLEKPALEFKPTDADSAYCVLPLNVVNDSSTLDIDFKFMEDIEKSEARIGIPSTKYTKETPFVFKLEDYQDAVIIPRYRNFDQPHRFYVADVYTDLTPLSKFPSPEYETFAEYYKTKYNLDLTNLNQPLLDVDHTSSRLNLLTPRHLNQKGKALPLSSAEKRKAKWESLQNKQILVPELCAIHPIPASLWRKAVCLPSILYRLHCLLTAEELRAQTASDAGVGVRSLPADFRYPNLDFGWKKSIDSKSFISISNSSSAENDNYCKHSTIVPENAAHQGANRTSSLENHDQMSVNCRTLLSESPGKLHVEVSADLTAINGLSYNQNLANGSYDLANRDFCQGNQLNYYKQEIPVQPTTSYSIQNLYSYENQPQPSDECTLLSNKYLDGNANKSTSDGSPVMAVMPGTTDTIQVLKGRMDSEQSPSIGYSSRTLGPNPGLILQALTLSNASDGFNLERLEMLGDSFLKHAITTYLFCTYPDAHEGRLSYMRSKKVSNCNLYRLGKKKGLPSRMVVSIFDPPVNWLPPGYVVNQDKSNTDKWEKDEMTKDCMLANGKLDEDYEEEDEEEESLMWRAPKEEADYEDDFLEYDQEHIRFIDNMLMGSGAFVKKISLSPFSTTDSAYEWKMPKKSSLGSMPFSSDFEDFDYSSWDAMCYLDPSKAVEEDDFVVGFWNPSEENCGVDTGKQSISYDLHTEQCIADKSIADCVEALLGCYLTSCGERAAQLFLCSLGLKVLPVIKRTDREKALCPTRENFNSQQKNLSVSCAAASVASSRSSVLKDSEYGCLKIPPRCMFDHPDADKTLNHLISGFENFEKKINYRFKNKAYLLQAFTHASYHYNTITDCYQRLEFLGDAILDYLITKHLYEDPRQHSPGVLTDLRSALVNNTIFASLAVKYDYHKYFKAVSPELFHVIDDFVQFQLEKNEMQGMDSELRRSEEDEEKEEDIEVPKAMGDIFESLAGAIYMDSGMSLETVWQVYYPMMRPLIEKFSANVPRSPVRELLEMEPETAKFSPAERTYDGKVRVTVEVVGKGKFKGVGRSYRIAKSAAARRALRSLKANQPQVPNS
* hit, by the source's call.

SMILES | Dicer inh
CCN(CC)c1ncc2c(=S)[nH]c(=S)[nH]c2n1 | -0.96
Cn1nc(CC(=O)Nc2ccc(Cl)cc2)c2ccccc2c1=O | 1.83
O=C(Nc1ccc(N2C(=O)c3cccnc3C2=O)cc1)c1cccs1 | -1.4
O=c1oc2ccccc2c(O)c1-c1ccccc1 | 9.15
O=C1CC(c2cccc(Cl)c2)Cc2nc3nc(C(F)(F)F)nn3cc21 (stereo unspecified) | 3.82*
O=C(NC1CCCC1)c1cc2n(n1)C(C(F)(F)F)CC(c1ccccc1)N2 (stereo unspecified) | -0.58
O=C(Nc1ccc2oc(-c3ccc(F)cc3)nc2c1)c1ccc([N+](=O)[O-])o1 | 3.01*
c1ccc(-c2cc3ccccc3[nH]2)cc1 | -0.6
CC(=O)n1cc(/C=C2/N=C(c3ccccc3)OC2=O)c2ccccc21 | 3.04*
CC(C)(C)c1ccc(OCc2ccc(C(=O)O)cc2)cc1 | -1.34
CS(=O)(=O)Nc1ccc(Cl)cc1 | -1.16
COC(=O)c1sc(SCCOC(=O)Nc2ccccc2)c2c1CC(C)(C)CC2=O | -0.91
Cc1ccccc1NC(=S)N1CC(C)OC(C)C1 (stereo unspecified) | -1.1
COc1ccc(O)c(C2=NN3C(C2)c2ccccc2OC3c2ccc(F)cc2)c1 (stereo unspecified) | 2.44
Cc1ccc2c(c1)S/C(=C\c1sc3ccccc3[n+]1C)N2CCO | 1.11
Cc1cc(C)nc(Nc2nc(-c3ccc(O)c(O)c3)cs2)n1 | 8.63*
Cn1c(-c2ccc(Br)cc2)cnc1NCc1ccc(F)cc1 | 3.12*
COc1ccc2[nH]cc(C(=O)O)c(=O)c2c1 | 1.73
COc1ccc(CCN2C(=O)CCC(C(=O)O)C2c2cc(OC)c(OC)c(OC)c2)cc1OC (stereo unspecified) | 0.49
Clc1cccc(N=CNc2cccc(Cl)c2Cl)c1Cl | 0.58
O=C1C2C3C=CC(C3)C2C(=O)N1c1nccs1 (stereo unspecified) | 0.34
COc1ccc(NS(=O)(=O)c2ccc(Br)cc2)cc1 | 2.27
COc1nc2c(c(-c3ccc(Cl)cc3Cl)c1C#N)CCc1ccccc1-2 | 3.13*
OCc1nc2ccccc2n1Cc1ccccc1Cl | -0.29
Cc1cc(C)nc(NS(=O)(=O)c2ccc(Nc3nc(-c4cccnc4)cs3)cc2)n1 | -0.72
SMILES | Dicer inh
CC1=NN(c2ccc(C)cc2)C(=O)/C1=C/N(C)C | -7.56
Cc1ccc(S(=O)(=O)Nc2ccc3oc(=O)sc3c2)cc1 | 5.01*
COc1ccc(C(=O)CSc2nc(O)cc(=O)[nH]2)cc1 | -2.58
c1cncc(C2=NN3C(C2)c2ccccc2OC3c2cccs2)c1 (stereo unspecified) | -0.24
COc1ccccc1Oc1c(NS(=O)(=O)c2ccc(C(C)(C)C)cc2)nc(-c2ncccn2)nc1OCCO | 17.6*
CN(C)c1ccc(C2=Nc3cccc4cccc(c34)N2)cc1 | 0.75
Cc1ccc(NC(c2cccnc2)c2ccc3cccnc3c2O)cc1C (stereo unspecified) | -0.31
CCOCCOC(=O)C1=C(C)NC2=C(C(=O)CC(C)(C)C2)C1c1ccc(OC)c(OC)c1 (stereo unspecified) | -0.53
O=C(CN1C(=O)c2ccccc2C1=O)c1cccc(C(F)(F)F)c1 | -0.87
O=C1CC(c2ccccc2)Oc2ccccc21 (stereo unspecified) | 0.24
O=[N+]([O-])c1cc(C(F)(F)F)ccc1Oc1ccc(F)cc1 | 23.7
O=c1nc(N2CCOCC2)nc(Nc2ccccc2)[nH]1 | 8.26*
COC(=O)c1ccc2c(c1)N(C)S(=O)(=O)/C(=C\Nc1ccc(OC)cc1)C2=O | 0.35
COc1ccccc1C1SCCN1S(=O)(=O)c1ccc(Br)cc1 (stereo unspecified) | 2.64
Cc1ccc2nc(NC3=NCN(Cc4ccc5c(c4)OCO5)CN3)nc(C)c2c1 | 0.55
O=S(=O)(Nc1ccc(F)c(F)c1)c1ccc2c(c1)OCCO2 | -0.32
CC1CCc2c(sc3ncnc(SCC(=O)c4ccc(Br)cc4)c23)C1 (stereo unspecified) | -1.71
C#CC(CC)(CC)NC(=O)/C=C\C(=O)O | 0.19
Cc1nc2c(Br)cc(Br)cc2c(=O)o1 | -0.68
CC(C)(C)C(=O)c1cn(CC(=O)O)c2ccccc12 | 0.33
O=S(=O)(Nc1ccc(N2CCCCC2)cc1)c1cc(S(=O)(=O)c2ccccc2)cs1 | 5.31*
Cn1c2ccccc2c2nnc(SCC(=O)O)nc21 | 0.4
Cc1ncc([N+](=O)[O-])n1CCC(C)C | 0.31
Brc1ccc2ncnc(-c3ccccc3)c2c1 | -0.41
CCOC(=O)Cn1cc(C#N)c(=O)[nH]c1=O | -0.59
SMILES | Dicer inh
CCOc1ccc(/C(O)=C2\C(=O)C(=O)N(c3nnc(C)s3)C2c2ccc(OC)cc2)cc1 (stereo unspecified) | 1.44
CCCC1=C(C(=O)OCC)C(c2ccccc2)n2c(nc3ccccc32)N1 (stereo unspecified) | -0.46
O=C1c2ccccc2-c2nc3cc(C(F)(F)F)ccc3nc21 | -1.7
Cn1cnc(S(=O)(=O)Nc2ccc(N3CCCCC3)cc2)c1 | -1.5
CCOC(=O)C(C(=O)OCC)c1ccc2cccc(O)c2n1 | -0.59
O=C(NNC(=O)c1cccc2ccccc12)c1ccc2nsnc2c1 | -0.51
OC1(C(F)(F)F)CC(/C=C/c2ccc3c(c2)OCO3)=NN1 (stereo unspecified) | -0.2
Clc1ccc(-c2nc3ccccc3s2)cc1 | 2.26
O=C(OCc1ccccn1)c1ccc(COc2ccc3ccccc3c2)o1 | 3.03*
